Measured values as given in PubChem BioAssay (EPA / NIEHS).
Activity calls are given as the source filed them. How the source made its calls: active means hit-call score of the fitted dose curve at least 0.9, where 1 is the maximum; inactive means score below 0.9.

Assays:
Settings in all cases: mRNA level, 48 h; actives raise or lower the signal
[1] = read-out: flavin-containing dimethylaniline monooxygenases 3 (FMO3), FMO3 (gene 2328); test: LTEA_HepaRG_FMO3: Life Technologies and Expression Analysis (LTEA) Assay for flavin-containing dimethylaniline monooxygenases 3 (FMO3) using HepaRG (AID 2283453);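 on AC50: differentiated human HepaRG liver cells in serum-free induction medium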
How it was run: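 FMO3 transcript quantified by TaqMan qRT-PCR against three housekeeping genes after 48 h chemical exposure of HepaRG cells. Eight-point half-log series, top 100 uM, 0.5% DMSO vehicle; phenobarbital 1mM induction control; up- or down-regulation fitted.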

[2] = read-out: Cytochrome P450 (CYP1A1), CYP1A1 (gene 1543); test: LTEA_HepaRG_CYP1A1: Life Technologies and Expression Analysis (LTEA) Assay for Cytochrome P450 (CYP1A1) using HepaRG (AID 2283454)
How it was run: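 Differentiated HepaRG cells in serum-free induction medium were exposed in duplicate for 48 h to eight half-log concentrations up to 100 uM in 0.5% DMSO. CYP1A1 mRNA was quantified by TaqMan qRT-PCR, normalized to ACTB, GAPDH and POLR2A.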

[3] = read-out: CFLAR gene, CFLAR (gene 8837); test: LTEA_HepaRG_CFLAR: Life Technologies and Expression Analysis (LTEA) Assay for CFLAR gene using HepaRG (AID 2283455)
How it was run: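 qRT-PCR read-out (Fluidigm/TaqMan) of CFLAR mRNA, normalized to three housekeeping genes, in differentiated human HepaRG cells after 48 h chemical exposure; 8-point half-log series from 100 uM in 0.5% DMSO; bidirectional curve fitting versus DMSO.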

[4] = read-out: Forkhead box O1 (FOXO1), FOXO1 (gene 2308); test: LTEA_HepaRG_FOXO1: Life Technologies and Expression Analysis (LTEA) Assay for Forkhead box O1 (FOXO1) using HepaRG (AID 2283456)
How it was run: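 HepaRG, 48 h exposure, 8-pt half-log series from 100 uM in 0.5% DMSO, duplicates; Fluidigm qRT-PCR mRNA, housekeeping-normalised; bidirectional fit vs DMSO baseline.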

[5] = read-out: growth arrest and DNA damage 45 (GADD45A), GADD45A (gene 1647); test: LTEA_HepaRG_GADD45A: Life Technologies and Expression Analysis (LTEA) Assay for growth arrest and DNA damage 45 (GADD45A) using HepaRG (AID 2283458)
How it was run: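 GADD45A expression was measured by TaqMan qRT-PCR against three housekeeping genes (ACTB, GAPDH, POLR2A) after 48 h treatment of HepaRG cells. Eight-point half-log series up to 100 uM in 0.5% DMSO, run in duplicate.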

[6] = read-out: Forkhead box O3 (FOXO3), FOXO3 (gene 2309); test: LTEA_HepaRG_FOXO3: Life Technologies and Expression Analysis (LTEA) Assay for Forkhead box O3 (FOXO3) using HepaRG (AID 2283459)
How it was run: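 qRT-PCR readout of FOXO3 transcript, normalized to three housekeeping genes (ACTB, GAPDH, POLR2A); gain or loss fitted against 0.5% DMSO vehicle. HepaRG cells, 48 h chemical exposure, 8-point half-log series, top 100 uM.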

[7] = read-out: growth arrest and DNA damage 45 (GADD45B), GADD45B (gene 4616); test: LTEA_HepaRG_GADD45B: Life Technologies and Expression Analysis (LTEA) Assay for growth arrest and DNA damage 45 (GADD45B) using HepaRG (AID 2283461)
How it was run: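 Differentiated HepaRG cells, plated 48 h then switched to serum-free induction medium, were exposed 48 h in duplicate to eight half-log concentrations from 100 uM in 0.5% DMSO; mRNA quantified by qRT-PCR, normalized to ACTB/GAPDH/POLR2A, bidirectional fit versus DMSO.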

[8] = read-out: catalase (CAT), CAT (gene 847); test: LTEA_HepaRG_CAT: Life Technologies and Expression Analysis (LTEA) Assay for catalase (CAT) using HepaRG (AID 2283452)
How it was run: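 HepaRG cells in serum-free induction medium, 0.5% DMSO vehicle, exposed 48 h in duplicate over 8 half-log concentrations from 100 uM. CAT mRNA measured by qRT-PCR, normalized to ACTB, GAPDH, POLR2A; bidirectional fit versus DMSO.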

## CC1(C)NC(=O)N(c2ccc([N+](=O)[O-])c(C(F)(F)F)c2)C1=O
[1]
  AC50: 76.6 µM (active)
[2]
  outcome: inactive
[3]
  outcome: inactive
[4]
  outcome: inactive
[5]
  AC50: 50 µM (active)
[6]
  outcome: inactive
[7]
  outcome: inactive

## O=C(OCCCCCCOC(=O)c1ccccc1)c1ccccc1
[8]
  outcome: inactive
[1]
  outcome: inactive
[2]
  outcome: inactive
[3]
  outcome: inactive
[4]
  outcome: inactive
[5]
  outcome: inactive
[6]
  outcome: inactive
[7]
  outcome: inactive

## Clc1cc(Cl)c2c(c1)N=C1CCCCCN1C2
[8]
  outcome: inactive
[1]
  outcome: inactive
[2]
  AC50: 1.61 µM (active)
[3]
  outcome: inactive
[4]
  outcome: inactive
[5]
  outcome: inactive
[6]
  outcome: inactive
[7]
  AC50: 6.31 µM (active)

## c1ccc(C[n+]2cccc3ccccc32)cc1
[8]
  AC50: 31.1 µM (active)
[1]
  AC50: 32.6 µM (active)
[2]
  AC50: 36.8 µM (active)
[3]
  outcome: inactive
[4]
  AC50: 76.1 µM (active)
[5]
  AC50: 63.7 µM (active)
[6]
  AC50: 50 µM (active)
[7]
  outcome: inactive

## OC12N=C(c3ccccc3)SC1Cc1cc(Cl)ccc12 (stereo not given)
[8]
  AC50: 16.6 µM (active)
[1]
  AC50: 15.7 µM (active)
[2]
  AC50: 1.21 µM (active)
[3]
  AC50: 5 µM (active)
[4]
  outcome: inactive
[5]
  outcome: inactive
[6]
  AC50: 4.85 µM (active)
[7]
  AC50: 3.34 µM (active)

## CC[C@H](NC(=O)c1cc(F)ccc1NS(=O)(=O)c1cccc2cccnc12)c1ccccc1
[8]
  AC50: 59.2 µM (active)
[1]
  AC50: 34 µM (active)
[2]
  AC50: 47.1 µM (active)
[3]
  outcome: inactive
[4]
  outcome: inactive
[5]
  outcome: inactive
[6]
  outcome: inactive
[7]
  outcome: inactive

## COc1ccc2cc(S(=O)(=O)N[C@H](CC(=O)N[C@H](Cc3ccc(CN4[C@H](C)CCC[C@@H]4C)cc3)C(=O)N(C)C(C)C)c3ccc4c(c3)OCO4)ccc2c1
[8]
  AC50: 17.7 µM (active)
[1]
  AC50: 17.3 µM (active)
[2]
  AC50: 24.4 µM (active)
[3]
  AC50: 15.1 µM (active)
[4]
  AC50: 25.2 µM (active)
[5]
  AC50: 25.9 µM (active)
[6]
  outcome: inactive
[7]
  AC50: 47.8 µM (active)

## Cc1cc(F)ccc1-c1cc(N2CC[C@@H](O)[C@H]2CO)ncc1N(C)C(=O)C(C)(C)c1cc(C(F)(F)F)cc(C(F)(F)F)c1
[8]
  AC50: 11.7 µM (active)
[1]
  AC50: 21.9 µM (active)
[2]
  AC50: 70.6 µM (active)
[3]
  AC50: 75.7 µM (active)
[4]
  outcome: inactive
[5]
  outcome: inactive
[6]
  outcome: inactive
[7]
  AC50: 76 µM (active)

## CC(=O)N1CCN(c2ccc(OC[C@H]3CO[C@](Cn4ccnc4)(c4ccc(Cl)cc4Cl)O3)cc2)CC1
[8]
  AC50: 13.1 µM (active)
[1]
  AC50: 11.8 µM (active)
[2]
  AC50: 0.698 µM (active)
[3]
  AC50: 74.2 µM (active)
[4]
  AC50: 33.4 µM (active)
[5]
  AC50: 12.5 µM (active)
[6]
  AC50: 77.6 µM (active)
[7]
  outcome: inactive

## O=c1[nH]sc2ccccc12
[8]
  outcome: inactive
[1]
  outcome: inactive
[2]
  AC50: 64.5 µM (active)
[3]
  outcome: inactive
[4]
  outcome: inactive
[5]
  outcome: inactive
[6]
  outcome: inactive
[7]
  outcome: inactive

## CC(C)(O)c1ccc(CNC(=O)c2cccnc2Oc2ccc3nonc3c2)cc1
[8]
  outcome: inactive
[1]
  outcome: inactive
[2]
  AC50: 34.7 µM (active)
[3]
  outcome: inactive
[4]
  outcome: inactive
[5]
  outcome: inactive
[6]
  outcome: inactive
[7]
  outcome: inactive

## CCCCCCCCOC(=O)c1cc(O)c(O)c(O)c1
[8]
  outcome: inactive
[1]
  outcome: inactive
[2]
  AC50: 50 µM (active)
[3]
  outcome: inactive
[4]
  outcome: inactive
[5]
  outcome: inactive
[6]
  outcome: inactive
[7]
  outcome: inactive

## CCN(CC)C(=O)c1cc(S(=O)(=O)Cc2ccccc2)c(N2CCC(c3ccccc3)CC2)cc1N(CC)CCN(C)C
[8]
  AC50: 30.2 µM (active)
[1]
  AC50: 29.4 µM (active)
[2]
  AC50: 7.21 µM (active)
[3]
  outcome: inactive
[4]
  outcome: inactive
[5]
  outcome: inactive
[6]
  outcome: inactive
[7]
  outcome: inactive

## CCCCCCCC[Si](OCC)(OCC)OCC
[8]
  outcome: inactive
[1]
  outcome: inactive
[2]
  outcome: inactive
[3]
  outcome: inactive
[4]
  outcome: inactive
[5]
  outcome: inactive
[6]
  outcome: inactive
[7]
  outcome: inactive

## O=C=NCCCCCCN=C=O
[8]
  outcome: inactive
[1]
  outcome: inactive
[2]
  AC50: 80.1 µM (active)
[3]
  outcome: inactive
[4]
  outcome: inactive
[5]
  outcome: inactive
[6]
  outcome: inactive
[7]
  outcome: inactive

## C[C@]12CC[C@@H]3c4ccc(O)cc4CC[C@H]3[C@@H]1CCC2=O
[8]
  outcome: inactive
[1]
  AC50: 50 µM (active)
[3]
  outcome: inactive
[4]
  outcome: inactive
[5]
  outcome: inactive
[6]
  outcome: inactive
[7]
  outcome: inactive

## CN(C)c1ccc(C(=C2C=CC(=[N+](C)C)C=C2)c2ccc(N(C)C)cc2)cc1
[8]
  AC50: 3.73 µM (active)
[1]
  AC50: 4.03 µM (active)
[2]
  AC50: 7.18 µM (active)
[3]
  AC50: 29.6 µM (active)
[4]
  AC50: 10.1 µM (active)
[5]
  AC50: 50 µM (active)
[6]
  AC50: 17.4 µM (active)
[7]
  AC50: 3.56 µM (active)

## CCCCCc1ccc(N)cc1
[8]
  outcome: inactive
[1]
  outcome: inactive
[2]
  AC50: 28.8 µM (active)
[3]
  outcome: inactive
[4]
  outcome: inactive
[5]
  outcome: inactive
[6]
  outcome: inactive
[7]
  outcome: inactive

## CCCC(=O)OCCC(C)C
[8]
  outcome: inactive
[1]
  outcome: inactive
[2]
  AC50: 68.2 µM (active)
[3]
  outcome: inactive
[4]
  outcome: inactive
[5]
  outcome: inactive
[6]
  outcome: inactive
[7]
  outcome: inactive

## CCOC(=O)O[C@H](C)OC(=O)c1ccc2c(c1)cc(C(=O)NC1CCN(C(C)C)CC1)n2Cc1cc(-c2ccc(Cl)s2)on1
[8]
  outcome: inactive
[1]
  outcome: inactive
[2]
  AC50: 65.2 µM (active)
[3]
  outcome: inactive
[4]
  outcome: inactive
[5]
  outcome: inactive
[6]
  outcome: inactive
[7]
  outcome: inactive

## Cc1ncc(CO)c(CO)c1O
[8]
  outcome: inactive
[1]
  outcome: inactive
[2]
  AC50: 65.3 µM (active)
[3]
  outcome: inactive
[4]
  outcome: inactive
[6]
  outcome: inactive
[7]
  outcome: inactive
